Reference: ChEMBL document CHEMBL1961873, “Compounds: GSK PKIS; Assays: Nanosyn kinase panel” (2012)

Assays:
[1] = target: Sphingosine kinase 1 (Homo sapiens) (UniProt Q9NYA1); settings: at 1 µM;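 note: mean SPHK1 inhibition value reported from the GSK PKIS kinase panel screen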
[2] = target: T1, Sphingosine kinase 2 (Homo sapiens) (UniProt Q9NRA0); settings: at 0.1 µM
T1 sequence (whole entry): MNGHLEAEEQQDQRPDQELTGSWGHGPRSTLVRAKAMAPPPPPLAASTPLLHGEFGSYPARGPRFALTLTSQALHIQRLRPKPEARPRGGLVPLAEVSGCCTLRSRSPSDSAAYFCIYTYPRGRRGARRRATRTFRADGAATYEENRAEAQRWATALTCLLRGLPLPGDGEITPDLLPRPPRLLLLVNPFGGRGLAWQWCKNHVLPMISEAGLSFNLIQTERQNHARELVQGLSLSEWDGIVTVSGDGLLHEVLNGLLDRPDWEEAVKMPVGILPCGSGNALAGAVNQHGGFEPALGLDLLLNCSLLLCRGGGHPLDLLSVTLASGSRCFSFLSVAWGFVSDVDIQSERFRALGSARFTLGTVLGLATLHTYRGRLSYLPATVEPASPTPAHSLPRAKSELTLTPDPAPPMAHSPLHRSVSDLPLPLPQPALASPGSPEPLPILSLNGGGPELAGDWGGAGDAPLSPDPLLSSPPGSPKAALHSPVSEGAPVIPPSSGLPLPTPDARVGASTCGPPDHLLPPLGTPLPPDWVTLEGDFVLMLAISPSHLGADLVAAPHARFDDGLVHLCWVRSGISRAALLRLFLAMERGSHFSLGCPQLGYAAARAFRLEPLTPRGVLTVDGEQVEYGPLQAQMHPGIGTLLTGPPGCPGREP

[3] = target: T1, Sphingosine kinase 2 (Homo sapiens); settings: at 1 µM
[4] = target: Casein kinase II subunit alpha (Homo sapiens) (UniProt P68400); settings: at 0.1 µM
[5] = target: Casein kinase II subunit alpha (Homo sapiens) (UniProt P68400); settings: at 1 µM
[6] = target: T2, Inhibitor of nuclear factor kappa-B kinase subunit alpha (Homo sapiens) (UniProt O15111); settings: at 0.1 µM
T2 sequence (whole entry): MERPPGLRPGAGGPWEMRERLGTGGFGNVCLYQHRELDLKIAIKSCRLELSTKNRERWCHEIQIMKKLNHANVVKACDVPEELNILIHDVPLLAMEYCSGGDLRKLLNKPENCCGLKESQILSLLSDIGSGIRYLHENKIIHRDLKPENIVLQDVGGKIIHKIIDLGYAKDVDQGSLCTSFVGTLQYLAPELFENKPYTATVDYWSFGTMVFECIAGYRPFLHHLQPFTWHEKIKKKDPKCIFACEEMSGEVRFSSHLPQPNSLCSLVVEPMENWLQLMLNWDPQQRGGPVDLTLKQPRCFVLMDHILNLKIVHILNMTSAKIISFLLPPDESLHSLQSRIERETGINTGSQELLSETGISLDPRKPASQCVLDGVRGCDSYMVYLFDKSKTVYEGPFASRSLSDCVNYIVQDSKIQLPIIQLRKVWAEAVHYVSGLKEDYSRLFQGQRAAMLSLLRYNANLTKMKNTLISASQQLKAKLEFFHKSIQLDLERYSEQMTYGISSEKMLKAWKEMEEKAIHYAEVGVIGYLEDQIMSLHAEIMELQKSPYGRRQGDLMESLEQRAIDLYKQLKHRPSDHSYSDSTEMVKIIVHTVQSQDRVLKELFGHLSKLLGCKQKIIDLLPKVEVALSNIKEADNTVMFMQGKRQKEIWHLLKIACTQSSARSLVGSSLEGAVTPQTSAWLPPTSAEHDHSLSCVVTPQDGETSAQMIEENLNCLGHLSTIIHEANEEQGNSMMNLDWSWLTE

[7] = target: T2, Inhibitor of nuclear factor kappa-B kinase subunit alpha (Homo sapiens); settings: at 1 µM
[8] = target: T3, Inhibitor of nuclear factor kappa-B kinase subunit beta (Homo sapiens) (UniProt O14920); settings: at 0.1 µM
T3 sequence (whole entry): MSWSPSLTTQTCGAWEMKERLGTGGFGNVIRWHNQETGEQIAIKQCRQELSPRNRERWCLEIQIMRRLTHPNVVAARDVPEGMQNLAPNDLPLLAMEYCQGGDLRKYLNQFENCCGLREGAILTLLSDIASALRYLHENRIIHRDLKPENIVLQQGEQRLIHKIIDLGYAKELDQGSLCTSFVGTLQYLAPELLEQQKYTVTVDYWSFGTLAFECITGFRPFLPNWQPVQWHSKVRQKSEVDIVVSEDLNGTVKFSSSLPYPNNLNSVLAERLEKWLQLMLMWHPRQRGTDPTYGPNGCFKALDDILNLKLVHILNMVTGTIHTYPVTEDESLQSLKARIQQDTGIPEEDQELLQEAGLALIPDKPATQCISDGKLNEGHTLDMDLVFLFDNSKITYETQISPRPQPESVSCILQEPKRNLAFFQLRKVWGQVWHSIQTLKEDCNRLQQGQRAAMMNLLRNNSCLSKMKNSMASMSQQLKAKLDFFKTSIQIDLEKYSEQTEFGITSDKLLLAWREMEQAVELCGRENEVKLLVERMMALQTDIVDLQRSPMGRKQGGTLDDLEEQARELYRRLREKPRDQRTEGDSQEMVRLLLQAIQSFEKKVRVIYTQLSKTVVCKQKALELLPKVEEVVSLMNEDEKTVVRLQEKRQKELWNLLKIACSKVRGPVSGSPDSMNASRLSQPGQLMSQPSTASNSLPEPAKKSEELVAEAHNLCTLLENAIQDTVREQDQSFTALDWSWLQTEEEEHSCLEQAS

[9] = target: T3, Inhibitor of nuclear factor kappa-B kinase subunit beta (Homo sapiens); settings: at 1 µM
[10] = target: T4, Inhibitor of nuclear factor kappa-B kinase subunit epsilon (Homo sapiens) (UniProt Q14164); settings: at 0.1 µM
T4 sequence (whole entry): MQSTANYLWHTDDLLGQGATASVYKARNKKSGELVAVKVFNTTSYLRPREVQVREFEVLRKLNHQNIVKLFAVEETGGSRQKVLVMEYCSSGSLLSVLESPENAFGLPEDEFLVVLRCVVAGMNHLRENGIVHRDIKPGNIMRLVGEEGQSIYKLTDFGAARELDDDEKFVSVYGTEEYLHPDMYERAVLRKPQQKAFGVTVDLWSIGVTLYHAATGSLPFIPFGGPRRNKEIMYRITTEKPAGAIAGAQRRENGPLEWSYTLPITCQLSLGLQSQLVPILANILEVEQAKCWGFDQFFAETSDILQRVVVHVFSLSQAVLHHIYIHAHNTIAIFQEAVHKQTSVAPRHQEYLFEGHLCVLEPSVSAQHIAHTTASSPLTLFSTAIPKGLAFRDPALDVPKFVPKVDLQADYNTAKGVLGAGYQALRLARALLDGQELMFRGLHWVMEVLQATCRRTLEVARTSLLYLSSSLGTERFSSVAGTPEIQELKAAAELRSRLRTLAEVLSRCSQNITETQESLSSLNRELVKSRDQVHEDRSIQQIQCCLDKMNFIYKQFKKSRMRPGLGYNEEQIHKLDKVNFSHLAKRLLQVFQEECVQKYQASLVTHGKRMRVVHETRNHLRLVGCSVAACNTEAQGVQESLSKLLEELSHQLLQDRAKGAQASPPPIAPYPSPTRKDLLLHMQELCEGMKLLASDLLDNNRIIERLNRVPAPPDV

[11] = target: T4, Inhibitor of nuclear factor kappa-B kinase subunit epsilon (Homo sapiens); settings: at 1 µM
[12] = target: T5, Serine/threonine-protein kinase Nek1 (Homo sapiens) (UniProt Q96PY6); settings: at 0.1 µM
T5 sequence (whole entry): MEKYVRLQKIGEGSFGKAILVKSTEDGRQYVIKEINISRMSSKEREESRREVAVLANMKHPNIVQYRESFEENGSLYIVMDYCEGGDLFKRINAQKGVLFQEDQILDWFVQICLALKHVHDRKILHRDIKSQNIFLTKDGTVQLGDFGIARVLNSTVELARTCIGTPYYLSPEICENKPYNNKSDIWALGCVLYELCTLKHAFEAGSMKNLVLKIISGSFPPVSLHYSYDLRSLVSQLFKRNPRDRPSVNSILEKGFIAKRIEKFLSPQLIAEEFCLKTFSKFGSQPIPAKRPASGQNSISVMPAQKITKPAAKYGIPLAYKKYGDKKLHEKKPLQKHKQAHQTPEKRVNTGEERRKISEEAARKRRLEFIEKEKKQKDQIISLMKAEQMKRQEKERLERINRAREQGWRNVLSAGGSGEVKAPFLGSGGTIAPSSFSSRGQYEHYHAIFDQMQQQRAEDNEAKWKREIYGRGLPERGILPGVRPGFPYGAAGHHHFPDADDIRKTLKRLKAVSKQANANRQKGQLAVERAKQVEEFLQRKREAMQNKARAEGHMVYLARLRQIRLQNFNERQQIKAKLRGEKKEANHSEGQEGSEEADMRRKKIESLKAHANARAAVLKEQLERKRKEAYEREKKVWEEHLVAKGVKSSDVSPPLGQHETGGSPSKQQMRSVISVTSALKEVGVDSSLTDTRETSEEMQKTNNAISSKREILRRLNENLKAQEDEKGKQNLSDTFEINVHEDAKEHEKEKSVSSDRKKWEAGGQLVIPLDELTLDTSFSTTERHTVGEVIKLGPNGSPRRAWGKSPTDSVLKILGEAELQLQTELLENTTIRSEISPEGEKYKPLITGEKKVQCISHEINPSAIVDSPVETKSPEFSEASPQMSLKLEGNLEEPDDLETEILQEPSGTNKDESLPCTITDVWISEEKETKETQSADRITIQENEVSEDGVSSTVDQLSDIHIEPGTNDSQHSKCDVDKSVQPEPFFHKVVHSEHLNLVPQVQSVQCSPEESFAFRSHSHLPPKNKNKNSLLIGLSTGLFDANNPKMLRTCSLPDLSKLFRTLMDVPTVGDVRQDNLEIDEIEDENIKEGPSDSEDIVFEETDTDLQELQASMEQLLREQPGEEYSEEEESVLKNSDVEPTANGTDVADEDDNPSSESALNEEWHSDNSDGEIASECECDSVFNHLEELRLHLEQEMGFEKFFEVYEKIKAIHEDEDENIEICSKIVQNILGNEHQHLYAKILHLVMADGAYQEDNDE

[13] = target: T5, Serine/threonine-protein kinase Nek1 (Homo sapiens); settings: at 1 µM
[14] = target: T6, Serine/threonine-protein kinase Nek2 (Homo sapiens) (UniProt P51955); settings: at 0.1 µM
T6 sequence (whole entry): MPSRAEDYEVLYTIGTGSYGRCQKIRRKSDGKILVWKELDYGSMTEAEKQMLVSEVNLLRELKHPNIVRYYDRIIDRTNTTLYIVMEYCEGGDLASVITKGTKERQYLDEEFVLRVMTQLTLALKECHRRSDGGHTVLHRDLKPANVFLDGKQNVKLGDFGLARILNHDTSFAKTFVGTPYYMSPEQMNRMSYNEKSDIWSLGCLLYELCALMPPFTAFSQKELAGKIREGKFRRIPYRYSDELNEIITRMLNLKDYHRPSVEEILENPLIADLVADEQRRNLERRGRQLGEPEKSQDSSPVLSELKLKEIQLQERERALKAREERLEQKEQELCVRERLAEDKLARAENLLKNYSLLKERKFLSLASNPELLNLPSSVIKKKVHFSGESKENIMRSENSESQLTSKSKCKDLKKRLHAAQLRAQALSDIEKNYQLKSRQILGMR

[15] = target: T6, Serine/threonine-protein kinase Nek2 (Homo sapiens); settings: at 1 µM
[16] = target: Serine/threonine-protein kinase Nek6 (Homo sapiens) (UniProt Q9HC98); settings: at 0.1 µM
[17] = target: Serine/threonine-protein kinase Nek6 (Homo sapiens) (UniProt Q9HC98); settings: at 1 µM
[18] = target: Serine/threonine-protein kinase Nek7 (Homo sapiens) (UniProt Q8TDX7); settings: at 0.1 µM
[19] = target: Serine/threonine-protein kinase Nek7 (Homo sapiens) (UniProt Q8TDX7); settings: at 1 µM
[20] = target: T7, Serine/threonine-protein kinase Nek9 (Homo sapiens) (UniProt Q8TD19); settings: at 0.1 µM;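 note: reported value is the mean percent inhibition of NEK9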
T7 sequence (whole entry): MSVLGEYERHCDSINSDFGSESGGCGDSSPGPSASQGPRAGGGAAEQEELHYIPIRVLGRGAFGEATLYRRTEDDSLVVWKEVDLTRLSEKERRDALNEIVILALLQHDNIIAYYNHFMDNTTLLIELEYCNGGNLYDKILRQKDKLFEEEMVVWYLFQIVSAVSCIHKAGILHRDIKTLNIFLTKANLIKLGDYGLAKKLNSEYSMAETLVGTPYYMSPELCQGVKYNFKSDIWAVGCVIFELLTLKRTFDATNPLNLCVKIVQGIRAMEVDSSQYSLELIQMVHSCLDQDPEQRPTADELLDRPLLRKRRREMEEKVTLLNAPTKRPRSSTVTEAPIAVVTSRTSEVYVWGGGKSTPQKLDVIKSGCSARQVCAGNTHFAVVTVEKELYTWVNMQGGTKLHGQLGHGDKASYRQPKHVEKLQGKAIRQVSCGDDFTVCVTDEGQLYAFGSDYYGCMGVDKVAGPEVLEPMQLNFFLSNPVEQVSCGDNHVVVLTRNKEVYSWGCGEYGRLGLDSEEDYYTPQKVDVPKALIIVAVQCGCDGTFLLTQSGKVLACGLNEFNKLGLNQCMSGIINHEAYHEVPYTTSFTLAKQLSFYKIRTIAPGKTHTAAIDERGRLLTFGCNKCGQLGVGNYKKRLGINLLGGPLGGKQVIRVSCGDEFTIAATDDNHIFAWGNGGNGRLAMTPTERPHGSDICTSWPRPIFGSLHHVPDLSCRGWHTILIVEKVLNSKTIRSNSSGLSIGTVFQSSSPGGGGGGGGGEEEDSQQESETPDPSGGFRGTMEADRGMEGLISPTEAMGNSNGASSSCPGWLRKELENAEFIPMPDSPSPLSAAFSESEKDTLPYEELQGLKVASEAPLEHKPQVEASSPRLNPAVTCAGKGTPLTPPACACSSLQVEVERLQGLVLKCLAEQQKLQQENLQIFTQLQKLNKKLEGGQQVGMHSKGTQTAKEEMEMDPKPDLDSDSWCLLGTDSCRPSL

Chain of Serine/threonine-protein kinase Nek6 (Homo sapiens) (Q9HC98 whole entry): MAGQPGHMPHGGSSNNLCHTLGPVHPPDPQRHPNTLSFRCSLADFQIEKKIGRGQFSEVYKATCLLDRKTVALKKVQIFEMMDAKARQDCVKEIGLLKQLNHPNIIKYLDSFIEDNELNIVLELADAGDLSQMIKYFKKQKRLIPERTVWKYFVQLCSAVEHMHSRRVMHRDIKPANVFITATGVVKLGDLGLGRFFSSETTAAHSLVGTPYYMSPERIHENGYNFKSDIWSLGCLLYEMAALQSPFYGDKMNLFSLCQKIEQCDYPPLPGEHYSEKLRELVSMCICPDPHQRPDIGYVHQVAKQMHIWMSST
Chain of Casein kinase II subunit alpha (Homo sapiens) (P68400 whole entry, looked up): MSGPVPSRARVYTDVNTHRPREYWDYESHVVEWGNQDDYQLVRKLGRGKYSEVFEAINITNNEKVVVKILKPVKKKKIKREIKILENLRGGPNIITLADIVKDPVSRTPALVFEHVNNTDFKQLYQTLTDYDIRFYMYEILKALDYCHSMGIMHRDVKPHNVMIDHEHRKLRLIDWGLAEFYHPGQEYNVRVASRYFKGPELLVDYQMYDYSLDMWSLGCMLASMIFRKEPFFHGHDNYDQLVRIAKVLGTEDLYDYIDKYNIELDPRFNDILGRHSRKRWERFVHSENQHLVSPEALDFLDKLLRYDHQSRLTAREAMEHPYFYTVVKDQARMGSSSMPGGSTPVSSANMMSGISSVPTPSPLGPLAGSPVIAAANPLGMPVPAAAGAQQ
Chain of Serine/threonine-protein kinase Nek7 (Homo sapiens) (Q8TDX7 whole entry, looked up): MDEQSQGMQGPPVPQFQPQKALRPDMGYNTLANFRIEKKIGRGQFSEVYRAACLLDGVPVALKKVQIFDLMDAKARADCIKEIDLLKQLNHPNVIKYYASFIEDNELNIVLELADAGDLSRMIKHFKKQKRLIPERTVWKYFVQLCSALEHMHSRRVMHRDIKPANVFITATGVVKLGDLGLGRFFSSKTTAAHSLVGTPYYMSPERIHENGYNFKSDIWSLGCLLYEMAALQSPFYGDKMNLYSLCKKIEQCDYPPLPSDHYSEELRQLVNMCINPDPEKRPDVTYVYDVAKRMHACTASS
Chain of Sphingosine kinase 1 (Homo sapiens) (Q9NYA1 whole entry): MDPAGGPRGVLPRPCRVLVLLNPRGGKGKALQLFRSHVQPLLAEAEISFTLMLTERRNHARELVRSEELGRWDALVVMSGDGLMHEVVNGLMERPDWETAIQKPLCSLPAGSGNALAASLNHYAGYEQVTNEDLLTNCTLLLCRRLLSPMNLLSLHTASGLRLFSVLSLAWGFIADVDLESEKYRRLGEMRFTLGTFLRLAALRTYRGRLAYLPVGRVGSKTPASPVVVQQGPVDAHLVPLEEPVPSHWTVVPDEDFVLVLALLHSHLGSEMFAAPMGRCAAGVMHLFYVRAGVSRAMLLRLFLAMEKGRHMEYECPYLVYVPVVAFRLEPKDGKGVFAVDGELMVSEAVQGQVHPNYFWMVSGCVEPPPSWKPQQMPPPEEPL

Question: Which inhibition [1] does the source give for `COC(=O)Nc1nc2cc(Oc3ccc(NC(=O)Nc4ccccc4)cc3)ccc2[nH]1` here?
Answer: 3.1%

Question: And the inhibition [2]?
Answer: -0.28%

Question: And the inhibition [3]?
Answer: 0.5%

Question: And the inhibition [4]?
Answer: 1.57%

Question: And the inhibition [5]?
Answer: 7.67%

Question: What about the inhibition [6] of the same molecule?
Answer: 10.9%

Question: What about the inhibition [7] of the same molecule?
Answer: 8.6%

Question: And the inhibition [8]?
Answer: 4.21%

Question: And the inhibition [9]?
Answer: 5.49%

Question: And the inhibition [10]?
Answer: 5.85%

Question: And the inhibition [11]?
Answer: 5.8%

Question: What about the inhibition [12] of the same molecule?
Answer: 1.46%

Question: What about the inhibition [13] of the same molecule?
Answer: 1.92%

Question: What about the inhibition [14] of the same molecule?
Answer: 3.05%

Question: What about the inhibition [15] of the same molecule?
Answer: 1.76%

Question: What about the inhibition [16] of the same molecule?
Answer: 3.54%

Question: And the inhibition [17]?
Answer: 0.95%

Question: What about the inhibition [18] of the same molecule?
Answer: 2.02%

Question: What about the inhibition [19] of the same molecule?
Answer: 1.72%

Question: And the inhibition [20]?
Answer: 4.39%
